Source: PubChem BioAssay (EPA / NIEHS)
Values joined by “and” are separate entries in the source; they are usually repeats but may differ in a detail not shown here. Identical values can stand only once. A structure can be active in one record and inactive in another. Active and inactive are the calls of the source. The calls were made as follows: active = hit-call score of the fitted dose curve at least 0.9, where 1 is the maximum; inactive = score below 0.9.

Assays:
[1] = read-out: Interleukin 17F (IL17F), IL17F (gene 112744); assay: BSK_BT_xIL17F: BioMAP Diversity Plus: BT Assay for Interleukin 17F (IL17F) Biomarker Activity (AID 2284243); conditions: primary human B cells with PBMC
Method in brief: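 Measures secreted IL-17F from a human B cell plus PBMC co-culture at 24 h post-dose by Luminex xMAP, with DMSO defining baseline activity.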

[2] = read-out: Actin alpha 1 (ACTA1), ACTA1 (gene 58); assay: BSK_MyoF_ACTA1: BioMAP Diversity Plus: MyoF Assay for Actin alpha 1 (ACTA1) Biomarker Activity (AID 2284244); conditions: primary human lung fibroblasts
Method in brief: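 Lung fibroblasts, human primary, 24 h compound exposure → a-SMA ELISA. Positive-direction fit vs DMSO control.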

[3] = read-out: Interleukin 2 (IL2), IL2 (gene 3558); assay: BSK_BT_xIL2: BioMAP Diversity Plus: BT Assay for Interleukin 2 (IL2) Biomarker Activity (AID 2284245); conditions: primary human B cells with PBMC
Method in brief: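 B cell + PBMC co-culture (human primary), compound added, 24 h incubation; secreted IL-2 measured multiplexed on Luminex xMAP; gain-of-signal fit vs DMSO.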

[4] = read-out: Basic fibroblast growth factor (bFGF), FGF2 (gene 2247); assay: BSK_MyoF_bFGF: BioMAP Diversity Plus: MyoF Assay for Basic fibroblast growth factor (bFGF) Biomarker Activity (AID 2284246); conditions: primary human lung fibroblasts
Method in brief: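 ELISA-measured bFGF level serves as the read-out, taken 24 h after chemical dosing of human lung fibroblasts. Values represent signal gain over the DMSO negative control.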

[5] = read-out: Collagen IV, COL4A1 (gene 1282); assay: BSK_MyoF_CollagenIV: BioMAP Diversity Plus: MyoF Assay for Collagen IV Biomarker Activity (AID 2284247); conditions: primary human lung fibroblasts
Method in brief: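 Steps: dose human lung fibroblasts; culture 24 h; quantify Collagen IV by ELISA; fit increase versus DMSO control. Parallel SRB total-protein staining (0.1% SRB after 10% TCA fixation, 560 nm) tracks overt cytotoxicity.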

[6] = read-out: Monokine induced gamma interferon (MIG), CXCL9 (gene 4283); assay: BSK_KF3CT_MIG: BioMAP Diversity Plus: KF3CT Assay for Monokine induced gamma interferon (MIG) Biomarker Activity (AID 2284248); conditions: primary human keratinocytes with fibroblasts
Method in brief: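 The assay uses a co-culture of human keratinocytes and foreskin fibroblasts. Measurement occurs 24 hours after dosing, with MIG detected by ELISA and the DMSO control as baseline.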

[7] = read-out: Vascular cell adhesion molecule 1 (VCAM1), VCAM1 (gene 7412); assay: BSK_BF4T_VCAM1: BioMAP Diversity Plus: BF4T Assay for Vascular cell adhesion molecule 1 (VCAM1) Biomarker Activity (AID 2284249); conditions: primary human bronchial epithelial cells with fibroblasts
Method in brief: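 Human bronchial epithelial cell and dermal fibroblast co-culture exposed 24 h. VCAM-1 measured by ELISA; parallel SRB total-protein staining for cytotoxicity. Fitted in positive direction relative to DMSO.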

[8] = read-out: Collagen I, COL1A1 (gene 1277); assay: BSK_hDFCGF_CollagenI: BioMAP Diversity Plus: hDFCGF Assay for Collagen I Biomarker Activity (AID 2284250); conditions: primary human foreskin fibroblasts
Method in brief: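 Human skin primary fibroblasts dosed with test chemical, harvested at 24 h, Collagen I quantified by ELISA; parallel SRB staining (0.1% SRB after 10% TCA fixation, 560 nm) tracked cytotoxicity.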

[9] = read-out: Plasminogen activator inhibitor-1 (PAI1), SERPINE1 (gene 5054); assay: BSK_KF3CT_PAI1: BioMAP Diversity Plus: KF3CT Assay for Plasminogen activator inhibitor-1 (PAI1) Biomarker Activity (AID 2284252); conditions: primary human keratinocytes with fibroblasts
Method in brief: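 ELISA read-out of PAI-1 taken 24 h after chemical treatment of a human skin primary co-culture of keratinocytes and foreskin fibroblasts. Increases over DMSO-treated wells defined activity.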

[10] = read-out: Monocyte Chemoattractant Protein-1 (MCP1), CCL2 (gene 6347); assay: BSK_IMphg_MCP1: BioMAP Diversity Plus: IMphg Assay for Monocyte Chemoattractant Protein-1 (MCP1) Biomarker Activity (AID 2284253); conditions: primary human endothelial cells with macrophages
Method in brief: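 Human venular endothelial cells co-cultured with macrophages; MCP-1 measured by ELISA 24 hours post-dose and fitted against DMSO. Cytotoxicity monitored by SRB total-protein staining in parallel cultures.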

[11] = read-out: Interleukin-8 (IL8), CXCL8 (gene 3576); assay: BSK_KF3CT_IL8: BioMAP Diversity Plus: KF3CT Assay for Interleukin-8 (IL8) Biomarker Activity (AID 2284254); conditions: primary human keratinocytes with fibroblasts
Method in brief: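 ELISA detection of IL-8 from a human skin co-culture, keratinocytes with foreskin fibroblasts, at 24 h following chemical exposure, with gain of signal scored against DMSO controls.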

[12] = read-out: Macrophage Inflammatory Protein-1 Alpha (MIP1a), CCL3 (gene 6348); assay: BSK_IMphg_MIP1a: BioMAP Diversity Plus: IMphg Assay for Macrophage Inflammatory Protein-1 Alpha (MIP1a) Biomarker Activity (AID 2284255); conditions: primary human endothelial cells with macrophages
Method in brief: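 Co-culture of human venular endothelial cells and macrophages exposed to compounds for 24 h; MIP-1a measured by ELISA relative to DMSO. Cytotoxicity assessed in parallel cultures by sulforhodamine B total-protein staining at 560 nm.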

[13] = read-out: Plasminogen activator inhibitor-1 (PAI1), SERPINE1 (gene 5054); assay: BSK_MyoF_PAI1: BioMAP Diversity Plus: MyoF Assay for Plasminogen activator inhibitor-1 (PAI1) Biomarker Activity (AID 2284256); conditions: primary human lung fibroblasts;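 as to outcome: PAI-1 protein level measured by ELISA in fibroblast cultures; PAI-1 read 24 h after compound addition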
Method in brief: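 Activity reflects increased PAI-1, determined by ELISA and compared with DMSO, in human lung fibroblasts treated for 24 h.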

CD69, CD69 (gene 969) = assay: BSK_IMphg_CD69: BioMAP Diversity Plus: IMphg Assay for CD69 Biomarker Activity (AID 2284257); conditions: primary human endothelial cells with macrophages
Method in brief: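 Human venular endothelial cells co-cultured with macrophages; CD69 quantified by ELISA 24 h after compound addition. Activity fitted in the positive direction relative to DMSO baseline; cytotoxicity tracked in parallel cultures via SRB total-protein staining.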

[14] = read-out: Eotaxin 3, CCL26 (gene 10344); assay: BSK_BF4T_Eotaxin3: BioMAP Diversity Plus: BF4T Assay for Eotaxin 3 Biomarker Activity (AID 2284258); conditions: primary human bronchial epithelial cells with fibroblasts
Method in brief: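 Co-culture of human bronchial epithelial cells and dermal fibroblasts, exposed to chemicals for 24 h versus DMSO. Eotaxin-3 quantified by ELISA; cytotoxicity checked in parallel cultures by sulforhodamine B total-protein staining.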

[15] = read-out: Monocyte Chemoattractant Protein-1 (MCP1), CCL2 (gene 6347); assay: BSK_BF4T_MCP1: BioMAP Diversity Plus: BF4T Assay for Monocyte Chemoattractant Protein-1 (MCP1) Biomarker Activity (AID 2284259); conditions: primary human bronchial epithelial cells with fibroblasts
Method in brief: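 Co-culture of bronchial epithelial cells and dermal fibroblasts dosed with chemical; MCP-1 measured by ELISA 24 h later. Activity fitted in positive direction versus DMSO; cytotoxicity checked by SRB staining in parallel cultures.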

[16] = read-out: Intercellular Adhesion Molecule 1 (ICAM1), ICAM1 (gene 3383); assay: BSK_BF4T_ICAM1: BioMAP Diversity Plus: BF4T Assay for Intercellular Adhesion Molecule 1 (ICAM1) Biomarker Activity (AID 2284260); conditions: primary human bronchial epithelial cells with fibroblasts
Method in brief: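 Co-culture of human bronchial epithelial cells and dermal fibroblasts exposed 24 h to chemical; cell-surface ICAM-1 quantified by ELISA. Parallel SRB total-protein staining assessed cytotoxicity; activity fitted relative to DMSO.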

[17] = read-out: Interleukin-8 (IL8), CXCL8 (gene 3576); assay: BSK_MyoF_IL8: BioMAP Diversity Plus: MyoF Assay for Interleukin-8 (IL8) Biomarker Activity (AID 2284261); conditions: primary human lung fibroblasts
Method in brief: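 In this multiplexed primary-cell system, fibroblasts from human lung are treated with chemicals, and IL-8 is detected by ELISA at 24 h, with DMSO serving as the negative reference.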

CD90, THY1 (gene 7070) = assay: BSK_BF4T_CD90: BioMAP Diversity Plus: BF4T Assay for CD90 Biomarker Activity (AID 2284262); conditions: primary human bronchial epithelial cells with fibroblasts
Method in brief: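 Co-culture of human bronchial epithelial cells and dermal fibroblasts, 24 h compound exposure. Cell-surface CD90 measured by ELISA relative to DMSO; parallel SRB total-protein staining for cytotoxicity.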

[18] = read-out: Interferon-inducible T-cell alpha chemoattractant (ITAC), CXCL11 (gene 6373); assay: BSK_hDFCGF_ITAC: BioMAP Diversity Plus: hDFCGF Assay for Interferon-inducible T-cell alpha chemoattractant (ITAC) Biomarker Activity (AID 2284251); conditions: primary human foreskin fibroblasts
Method in brief: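 Primary human foreskin fibroblasts (hDFCGF system) treated for 24 h; I-TAC quantified by ELISA. Gain-direction fitting versus DMSO; parallel SRB staining of total protein flagged overt cytotoxicity.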

FC(F)(F)C(F)(F)C(F)(F)CC1CO1 (stereo not given)
outcome [1]: inactive
outcome [2]: inactive
outcome [3]: inactive
outcome [4]: inactive
outcome [5]: inactive
outcome [6]: inactive
outcome [7]: inactive
outcome [8]: inactive
outcome [9]: inactive
outcome [10]: inactive
outcome [11]: inactive
outcome [12]: inactive
outcome [13]: inactive
outcome (CD69, CD69 (gene 969)): inactive
outcome [14]: inactive
outcome [15]: inactive
outcome [16]: inactive
outcome [17]: inactive
outcome (CD90, THY1 (gene 7070)): inactive

C[C@]12CC[C@H]3C(=CCc4cc(O)ccc43)[C@@H]1CCC2=O
AC50 [1]: 20 µM (active)
outcome [2]: inactive
outcome [3]: inactive
outcome [5]: inactive
outcome [13]: inactive
outcome [17]: inactive

C=CC(=O)OCC(F)(F)C(F)(F)C(F)(F)COC(=O)C=C
AC50 [1]: 2.89 µM (active) and 3.25 µM (active)
AC50 [2]: 8.23 µM (active) and 4.42 µM (active)
AC50 [3]: 9.03 µM (active) and 9.56 µM (active)
outcome [5]: inactive
AC50 [6]: 23.2 µM (active) and 22.2 µM (active)
AC50 [7]: 7.91 µM (active) and 8.05 µM (active)
outcome [8]: inactive
AC50 [18]: 733 nM (active) and 1.58 µM (active)
AC50 [9]: 22.7 µM (active) and 21.2 µM (active)
AC50 [10]: 37.9 µM (active) and 36.8 µM (active)
AC50 [11]: 14.7 µM (active) and 14.9 µM (active)
AC50 [12]: 47.1 µM (active) and 48 µM (active)
AC50 [13]: 14.2 µM (active) and 14.7 µM (active)
AC50 (CD69, CD69 (gene 969)): 54.8 µM (active) and 44 µM (active)
AC50 [14]: 14.8 µM (active) and 17 µM (active)
AC50 [15]: 15.3 µM (active) and 11.7 µM (active)
AC50 [16]: 7.12 µM (active) and 9.76 µM (active)
AC50 [17]: 16.5 µM (active) and 14.3 µM (active)
AC50 (CD90, THY1 (gene 7070)): 8.59 µM (active)
outcome (CD90, THY1 (gene 7070)): inactive

O=C(O)C(F)(F)OC(F)(F)C(F)(F)OC(F)(F)C(F)(F)OC(F)(F)F
outcome [1]: inactive
outcome [2]: inactive
outcome [3]: inactive
outcome [5]: inactive
outcome [6]: inactive
outcome [7]: inactive
outcome [8]: inactive
outcome [9]: inactive
outcome [10]: inactive
outcome [11]: inactive
outcome [12]: inactive
outcome [13]: inactive
outcome (CD69, CD69 (gene 969)): inactive
outcome [14]: inactive
outcome [15]: inactive
outcome [16]: inactive
outcome [17]: inactive
outcome (CD90, THY1 (gene 7070)): inactive

C=CC(=O)OCC(F)(F)C(F)(F)C(F)(F)C(F)(F)C(F)(F)C(F)(F)C(F)(F)C(F)F
AC50 [1]: 18.8 µM (active)
AC50 [3]: 44.5 µM (active)
outcome [3]: inactive
outcome [4]: inactive
outcome [5]: inactive
outcome [6]: inactive
outcome [7]: inactive
outcome [8]: inactive
outcome [9]: inactive
outcome [10]: inactive
outcome [11]: inactive
outcome [12]: inactive
outcome [13]: inactive
outcome (CD69, CD69 (gene 969)): inactive
outcome [14]: inactive
outcome [15]: inactive
outcome [16]: inactive
outcome [17]: inactive
outcome (CD90, THY1 (gene 7070)): inactive

NC(=O)C(F)(F)C(F)(F)C(F)(F)F
outcome [1]: inactive
outcome [2]: inactive
outcome [3]: inactive
outcome [5]: inactive
outcome [6]: inactive
outcome [7]: inactive
outcome [8]: inactive
outcome [9]: inactive
outcome [10]: inactive
outcome [11]: inactive
outcome [12]: inactive
outcome [13]: inactive
outcome (CD69, CD69 (gene 969)): inactive
outcome [14]: inactive
outcome [15]: inactive
outcome [16]: inactive
outcome [17]: inactive
outcome (CD90, THY1 (gene 7070)): inactive

OCC(F)(F)C(F)(F)C(F)(F)C(F)(F)C(F)(F)C(F)(F)C(F)(F)C(F)(F)CO
AC50 [1]: 53.8 µM (active) and 38.5 µM (active)
AC50 [2]: 44.9 µM (active) and 42.5 µM (active)
AC50 [3]: 54.7 µM (active) and 46.9 µM (active)
AC50 [5]: 49.1 µM (active)
outcome [5]: inactive
AC50 [6]: 49.2 µM (active) and 48.4 µM (active)
AC50 [7]: 12 µM (active)
outcome [7]: inactive
outcome [8]: inactive
AC50 [9]: 54.3 µM (active) and 48.3 µM (active)
AC50 [10]: 50.4 µM (active) and 51.3 µM (active)
AC50 [11]: 47.4 µM (active) and 50.4 µM (active)
AC50 [12]: 50 µM (active) and 51.6 µM (active)
outcome [13]: inactive
AC50 (CD69, CD69 (gene 969)): 54.4 µM (active) and 42.6 µM (active)
AC50 [14]: 15.3 µM (active) and 16.6 µM (active)
AC50 [15]: 16.7 µM (active) and 9.07 µM (active)
AC50 [16]: 16.4 µM (active) and 12.2 µM (active)
outcome [17]: inactive
outcome (CD90, THY1 (gene 7070)): inactive
